Screening data from PubChem BioAssay.
Pf growth 48h: P. falciparum growth inhibition at 48 hours (one generation); 310,000 compounds, 5.9% hits; Potency, µM (titrated, usually from 28.7 µM), for inactives: at the top dose activity change, negative = inhibition, most hits filed as inhibitors; AID 504832; P. falciparum luciferase growth in erythrocytes, 48 h; also: potency is read from the fitted curve at half-maximal effect; % is scaled to controls: 0 for no effect and ±100 for the full control effect
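A one-generation exposure of luciferase-tagged malaria parasites in RPMI 1640/Albumax erythrocyte culture, 37 C and 5% CO2. Inhibition is inferred from decreased luminescence after adding detection reagent.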
CHX counter: affects cycloheximide protein synthesis inhibition readout, counter-screen | cell reporter, cycloheximide protein synthesis inhibition counterscreen | AID 2314 | max response, % | 300,000 compounds, 12% hits; in the data active = max response mostly above about 13%, no sharp cut-off; inactive = mostly below about 14%; also: read at 38.3 µM for the half of the compounds with a filed dose; 0% is about no effect
LmPK inh: blocks Leishmania mexicana pyruvate kinase activity | 290,000 compounds, 0.37% hits | purified LmPK, Kinase-Glo ATP luminescence, 1 h | AID 1721 | Potency, µM (doses to about 57.5 µM), for the others: top-dose activity change, negative = inhibition, most hits filed as inhibitors | Q27686; also: potency is read from the fitted curve at half-maximal effect; % is scaled to controls: 0 for no effect and ±100 for the full control effect
Target sequence (Q27686 whole entry, looked up): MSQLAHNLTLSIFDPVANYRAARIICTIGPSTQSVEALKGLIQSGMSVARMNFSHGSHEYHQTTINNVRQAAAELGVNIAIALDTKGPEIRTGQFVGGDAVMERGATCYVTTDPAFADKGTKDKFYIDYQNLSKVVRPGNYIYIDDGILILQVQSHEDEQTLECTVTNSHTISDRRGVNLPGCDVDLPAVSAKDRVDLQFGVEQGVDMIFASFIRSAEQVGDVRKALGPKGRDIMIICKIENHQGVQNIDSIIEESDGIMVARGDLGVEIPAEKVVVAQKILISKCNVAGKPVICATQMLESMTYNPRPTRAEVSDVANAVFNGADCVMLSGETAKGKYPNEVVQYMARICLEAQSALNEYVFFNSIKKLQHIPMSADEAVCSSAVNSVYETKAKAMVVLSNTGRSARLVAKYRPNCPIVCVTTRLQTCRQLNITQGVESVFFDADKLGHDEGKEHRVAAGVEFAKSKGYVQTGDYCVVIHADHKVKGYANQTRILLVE
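In 50 mM imidazole pH 7.2 with 7 mM MgCl2, LmPK (0.1 nM) turned over PEP (0.5 mM) and ADP (0.1 mM) for 1 h at room temperature. Luciferase read-out of ATP.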
Shiga toxin inh: Shiga toxin inhibition. Vero cells, Shiga toxin protein synthesis inhibition reporter. inhibition, % at 38.7 µM. 290,000 compounds, 9.2% hits; in the data active = inhibition mostly above about 28%, no sharp cut-off; inactive = mostly below about 43%; also: 0% is about no effect
Pf growth 96h: P. falciparum growth inhibition at 96 hour, primary screen for plastid delayed-death inhibitors; P. falciparum luciferase reporter growth, 96 h; Potency, µM (highest dose often 28.7 µM), inactives show at the highest dose activity change, negative = inhibition, most hits filed as inhibitors; 320,000 compounds, 6.9% hits; AID 504834; also: potency is read from the fitted curve at half-maximal effect; % is scaled to controls: 0 for no effect and ±100 for the full control effect
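Cell-based qHTS: luciferase-tagged P. falciparum in erythrocytes (2% hematocrit, 0.05% parasitemia final) incubated with compounds for 96 hours, 37 C, 5% CO2; luciferase detection reagent then added and luminescence measured.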
An asterisk follows results filed as active; i = inactive; u = inconclusive; x = not tested or not shown; [ ] = another dose, or the depositor's remark. This is a sample that favours compounds with a hit; in the whole collection about 22% have one here. Unless noted, calls follow the shape of the dose curve; as a rule, active = well fitted inhibition curve with a large enough effect; inconclusive = small, poorly fitted or top-dose-only effect, or another doubt; inactive = no such curve, though single readings can be large or run the other way.

SMILES	Pf growth 48h	CHX counter	LmPK inh	Shiga toxin inh	Pf growth 96h
Cn1cc([N+](=O)[O-])c(C(=O)Nc2ccn(C34CC5CC(CC(C5)C3)C4)n2)n1	0%	15*	-2%	2	-14%
CCOC(=O)c1cnc(-n2nc(C)cc2C)nc1Nc1ccccc1OC	u	-5	-2%	-5	u
COc1ccc(S(=O)(=O)Nc2ncccn2)cc1	6%	9	0%	17	-14%
Cc1cc(C)nc(NN=C(c2ccccc2)c2ccccc2)n1	u	-4	-1%	-3	13µM*
CC(=O)c1cccc(OCc2cc(C(=O)NCc3nc(C)c(C)s3)no2)c1	-27%	40*	-1%	83*	-2%
Cc1cc(=O)oc2c3c(cc(OCC(=O)NC(C)C)c12)OC(C)(C)CC3	9.3µM*	-4	2%	-8	u
O=C(c1cccs1)N(Cc1cccc(F)c1)C1CCS(=O)(=O)C1 (centres undefined)	0%	-4	-3%	23	-21%
O=C(Oc1ccc2c(c1)OCC2=O)c1ccc(Cl)cc1	u	22	1%	50*	42%
NC(=O)c1ccccc1NC(=O)c1ccccc1Cl	3%	11	4%	44	u
CCN1/C(=C2\C(=O)N(C)C(=S)N2C)C=Cc2cc(C)ccc21	3.7µM*	-2	16µM*	-9	23%
C=CCNc1nc(-c2ccccc2)nc(-n2ccnc2)n1	13µM*	1	-2%	-8	u
COc1ccc(CCNC(=O)Nc2cccs2)c(OC)c1	u	-6	7%	11	26%
COc1ccc(-c2cc(=O)oc3cc(OCC(=O)NCc4ccccn4)ccc23)cc1	-6%	-2	6%	-3	u
COc1ccccc1C1CC(=O)Oc2cc(C)c(Cl)c(C)c21 (centres undefined)	x	-5	x	i	x
COc1ccccc1NC(=O)COc1ccc(Br)cc1CO	x	21	2%	15	2%
COC(=O)c1ccccc1NC(=O)N1c2ccccc2Sc2ccccc21	u	-1	0%	-4	u
NC(=O)CC(NC(=O)Cc1ccc(Cl)cc1)c1ccc(NCCOc2ccccc2)c([N+](=O)[O-])c1 (centres undefined)	u	-1	-6%	8	u
O=C(c1ccc(OC2CCN(C/C=C/c3ccc(F)cc3)CC2)cc1)N1CCCC1	8.3µM*	-2	1%	-6	4.1µM*
COC(=O)c1ccc(CNC(=O)C(NC(=O)c2ccco2)C(C)C)cc1 (centres undefined)	4%	-2	0%	-6	11%
COc1ccccc1C(=O)Nc1nnc(SCC(=O)NCC2CCCO2)s1 (centres undefined)	185%	40*	-6%	115*	75%
CNC(=O)N(O)C1N(C)C(=O)N(CC(=O)OC)C1(C)C (centres undefined)	12%	2	-2%	-13	1%
CC(NC(=O)CCc1nc2cc(S(=O)(=O)N3CCOCC3)ccc2n1C)c1ccc(S(N)(=O)=O)cc1 (centres undefined)	0%	-2	-11%	-10	u
CSc1nsc(SCC(=O)NC2CCCCC2)n1	19%	27*	-2%	52	x
CCN(CC)CCNC(=O)c1ccccn1	-17%	-1	-2%	-11	-25%
COCCN1C=C2C(=O)C(C)(OC(=O)CCC(=O)OC)C(=O)C(Br)=C2C=C1c1ccc(OC)cc1 (centres undefined)	x	x	-5%[11.5 µM]	x	x
SMILES	Pf growth 48h	CHX counter	LmPK inh	Shiga toxin inh	Pf growth 96h
COCCNC(=O)CNC(=S)N(Cc1ccccc1)Cc1cccnc1	7%	-3	0%	-9	12µM*
O=C(COc1ccc(Br)cc1CO)Nc1ccccc1	18%	27*	-3%	159	67%
Cc1ccc(NC(=O)C(C)N2CCCC2)cc1Cl (centres undefined)	-18%[5.75 µM]	-3	-2%	-1	55%
Nc1nc(/C(=C/CC(=O)O)C(=O)NC2C(=O)N3C(C(=O)O)=CCSC23)cs1 (centres undefined)	-3%	x	x	x	-5%
Cc1ccc(NC(=O)C(c2ccccc2)c2ccccc2)c(O)c1	u	-3	-3%	1	u
COc1ccccc1N(CC(=O)N1CCN(c2ccc(F)cc2)CC1)S(=O)(=O)c1ccc(C)cc1	u	-1	4%	-17	14%
CN(C)c1ccc(N=Nc2cccc(F)c2)cc1	189%	41*	-8%	96*	142%
CCCCCCc1ccc(N2C[C@H](C)[C@@H](CC(=O)NCc3ccccc3)C2=O)cc1	u	8.5*	2%	-1	u
CC(=O)N1c2ccc(S(=O)(=O)N(C)CC(=O)NCc3ccc(C)cc3)cc2CC1C (centres undefined)	2%	13	-2%	2	u
NC(=O)c1ccc(NC(=O)COC(=O)CNC(=O)c2sc3ccccc3c2Cl)cc1	-17%	x	x	x	u
O=C(CN1C(=O)CSc2ccc(S(=O)(=O)N3CCOCC3)cc21)NCCCN1CCc2ccccc2C1	1%	-9	1%	-22	15%
CCOc1ccc2nc(COC(=O)c3ccncc3)c(C(=O)c3ccccc3)[n+]([O-])c2c1	102%	27*	5%	52*	41%
COc1ccc(OCc2cc(C(=O)N(C)C3CCOCC3)no2)c2ccccc12	-19%	47*	1%	101*	-4%
Nc1ccc2oc(-c3ccccn3)nc2c1	237%	34*	u	71*	10%
CN1CCN(C2CCN(c3cccc(Cl)c3)CC2)CC1CCO (centres undefined)	23%	0	-5%	-6	75%
Cc1ccc(NS(=O)(=O)c2csc(C(N)=O)c2)c(C)c1	7.4µM*	4	10%	-4	4.1µM*
O=C(NCCc1ccccc1)C1CCC(CNS(=O)(=O)c2cccs2)CC1 (centres undefined)	11%	16	-14%	-4	u
CC(C)Oc1ccc(N2CC(C(=O)Nc3ccc4c(c3)OCO4)CC2=O)cc1 (centres undefined)	x	1	6%	4	15µM*
Cc1ccc(CNC(=O)Cn2cnc3c(NC(=O)OCc4ccccc4)ncnc32)o1	13%	x	x	x	-2%
CC(=O)Nc1ccc(S(=O)(=O)N2CCC3(CC2)CC(=O)c2ccccc2O3)cc1	-28%	x	x	x	u
COc1cccc(C(=O)Cn2c(=O)n(CC3CCCO3)c(=O)c3ccccc32)c1 (centres undefined)	x	1	7%	9	12µM*
COc1ccc(C(=O)CN2C(=O)c3ccccc3S2(=O)=O)cc1	7.4µM*	-6	2%	-22	76%
Fc1ccc(-c2cc3nc4c(c(N5CCOCC5)n3n2)CCCC4)cc1	10µM*	29*	7%	95*	-7%
CCOC(CCNC(=O)c1cc(-c2cccs2)nc2ccccc12)OCC	-9%	-8	5%	-3	-8%
CCOC(=O)C1CCN(C(=O)c2ccc(Cl)c(Cl)c2)CC1	5%	-2	3%	9	x
CC[C@H](C)[C@H](NC(=O)[C@H](Cc1ccc(O)cc1)NC(=O)[C@@H]1CCCN1C(=O)[C@H](CCCN=C(N)N)NC(=O)[C@H](CCCN=C(N)N)NC(=O)[C@@H]1CCCN1C(=O)[C@H](CCCCN)NC(=O)[C@H](CC(N)=O)NC(=O)[C@H](CCC(N)=O)NC(=O)[C@H](Cc1ccc(O)cc1)NC(=O)[C@H](CC(C)C)NC(=O)[C@@H]1CCC(=O)N1)C(=O)N[C@@H](CC(C)C)C(=O)O	x	-7	x	-6	x
